Drawing on ChEMBL document CHEMBL4513146, “CO-ADD screening of Karazin Kharkiv National University (Ukraine) compounds”, this text covers Inhibition for 48 compounds.

What is called Inhibition is the drop in the measured response relative to a control, in per cent.

Results with a measured potency or affinity are listed apart.

Assay [1] relates to Staphylococcus aureus. As to conditions: Concentration 32 ug.mL-1;; ASSAY_TEST Inhibition of Bacterial Growth; detection method Absorption (OD600); MEDIA CAMHB; plate type 384well; NBS; CORNING #3640; time 18 hr.
Assay [2] concerns Escherichia coli. The settings on record: Concentration 32 ug.mL-1;; ASSAY_TEST Inhibition of Bacterial Growth; detection method Absorption (OD600); MEDIA CAMHB; plate type 384well; NBS; CORNING #3640; time 18 hr.

As to `CCCCn1c(=O)c2sccc2n2c(=O)n(CC(=O)c3ccc(C)cc3C)nc12`, the Inhibition in assay [1] was -3.74%; in assay [2], -4.86%.
For `CC(C)CCn1c(=O)c2sccc2n2c(=O)n(CC(=O)N(C)c3ccccc3)nc12`, in that order: -2.05% and -10.35%.
On to `COc1cc(OC)c(NC(=O)Cn2nc3c(Oc4ccccc4)nccn3c2=O)cc1Cl`, for which the Inhibition in assay [1] is reported as -15.01%; in assay [2] it was -15.59%.
Consider `COc1cccc(-n2ccn3c(SCC(=O)NCc4ccc(Cl)cc4)nnc3c2=O)c1`, for which the figures for the Inhibition in assay [1] and in assay [2] were 10.06% and -3.71%, respectively.
With `COc1cc(NC(=O)CSc2nnc3c(=O)n(-c4ccc(C)c(C)c4)ccn23)cc(OC)c1`, the Inhibition in assay [1] was 3.54%; in assay [2], -13.82%.
In the case of `Cc1ccc(Sc2ccc3nn(CC(=O)Nc4ccc(F)c(Cl)c4)c(=O)n3n2)cc1`, the Inhibition in assay [1] amounted to 7.06%; in assay [2], 0.26%.
For `Cc1ccc(-c2ccc3nn(Cc4cccc(Br)c4)c(=O)n3n2)cc1`, in that order: 2.3% and -6.95%.
For the compound `O=C(Cn1nc2c(N3CCOCC3)nccn2c1=O)NCc1cccc(C(F)(F)F)c1`, the Inhibition in assay [1] is 16.25%; in assay [2], -1.74%.
The like results for `O=C(CSc1nnc2c(=O)n(-c3cccc(F)c3)ccn12)Nc1ccc(Br)cc1` were, in that order, 17.12% and -2.48%.
For the compound `Cc1ccc(Oc2nccn3c(=O)n(CC(=O)NCCC4=CCCCC4)nc23)cc1`, the Inhibition is listed as 4.93% in assay [1] and -4.1% in assay [2].
For `Cc1ccc(-c2cc3c4nn(CC(=O)NCc5ccc(Cl)cc5)c(=O)n4ccn3n2)cc1C`, in that order: 6.87% and 6.43%.
In the case of `CCCCOc1ccc(-c2cc3c4nnc(SCC(=O)NCc5ccc(C)cc5)n4ccn3n2)cc1`, the Inhibition in assay [1] is 2.78%; in assay [2], -5.47%.
For `O=C(CSc1nnc2c3cc(-c4ccc(F)cc4)nn3ccn12)NCc1ccc(Cl)cc1`, the Inhibition in assay [1] is given as -3.32%; in assay [2], -11.03%.
The like results for `COc1cccc(NC(=O)Cn2nc3c(Oc4ccccc4)nccn3c2=O)c1` were, in that order, 0.03% and -5.32%.
Regarding `O=C(CSc1nnc2c3cc(-c4ccc(F)cc4)nn3ccn12)NCCc1ccccc1`, the Inhibition in assay [1] is given as 4.82%; in assay [2], -7.39%.
For the compound `CCCN(C)c1nccn2c(=O)n(CC(=O)Nc3cccc(Cl)c3F)nc12`, the Inhibition was 4.66% in assay [1] and 0.13% in assay [2].
As to `Cc1ccc(NC(=O)Cn2nc3c(Sc4ccccc4)nccn3c2=O)c(C)c1`, the Inhibition is listed as 5.22% in assay [1] and -4.74% in assay [2].
Consider `Cc1ccccc1Oc1nccn2c(=O)n(CC(=O)Nc3ccc(C(C)C)cc3)nc12`, for which the Inhibition in assay [1] was -1.76%; in assay [2], -10.99%.
The like results for `CC(C)Cn1c(=O)c2sccc2n2c(=O)n(CC(N)=O)nc12` were, in that order, -15.52% and -14.55%.
For `COc1cccc(Oc2nccn3c(=O)n(CC(=O)Nc4ccc5c(c4)OCO5)nc23)c1`, in that order: 9.63% and -4.07%.
The like results for `N#Cc1cccc(NC(=O)CSc2nnc3c4cc(-c5ccccc5)nn4ccn23)c1` were, in that order, 2.79% and -3.47%.
In the case of `CCc1cccc(NC(=O)Cn2nc3ccc(SC(C)C)nn3c2=O)c1`, the Inhibition in assay [1] is given as 3.75%; in assay [2] it was -0.03%.
For the compound `Cc1ccc(Sc2nccn3c(=O)n(CC(=O)Nc4cccc(Cl)c4)nc23)c(C)c1`, the Inhibition was 9.86% in assay [1] and -3.61% in assay [2].
For `COC(=O)c1ccc(CN(c2ccc(C)cc2)S(=O)(=O)c2ccc3nnc(C)n3c2)o1`, the Inhibition in assay [1] is recorded as 4.75%; in assay [2], -4.99%.
Take `COc1ccccc1CNC(=O)Cn1nc2c(N3CCCCCC3)nccn2c1=O`: the Inhibition in assay [1] is listed as 17.1%; in assay [2] it was -0.92%.
`O=C(Cn1nc2c(N3CCOCC3)nccn2c1=O)N1CCN(c2ccccc2F)CC1`: the values for the Inhibition in assay [1] and in assay [2] were 14.68% and 2.59%, respectively.
As to `CCc1ccc(NC(=O)Cn2nc3c(=O)n(-c4ccc(Br)cc4)ccn3c2=O)cc1`, the Inhibition in assay [1] is reported as -5.7%; in assay [2], -7.12%.
With `COc1ccc(NC(=O)Cn2nc3c4cc(-c5ccc(C)cc5)nn4ccn3c2=O)cc1Cl`, the Inhibition in assay [1] is -6.7%; in assay [2] it was -3.03%.
With `Cc1ccc(-c2ccc3nn(Cc4cccc(Br)c4)c(=O)n3n2)cc1C`, the figures for the Inhibition in assay [1] and in assay [2] were 9.24% and -2.14%, respectively.
`CCOc1ccc(-n2ccn3c(SCC(=O)Nc4ccc(CC)cc4)nnc3c2=O)cc1`: the Inhibition in assay [1] is 18.59%; in assay [2], -0.7%.
For the compound `Cc1ccccc1-c1noc(Cn2nc3ccc(-c4ccccc4)nn3c2=O)n1`, the values for the Inhibition in assay [1] and in assay [2] were -12.29% and -7.81%, respectively.
For the compound `COc1ccc(C)cc1NC(=O)Cn1nc2c(N3CCSCC3)nc3ccccc3n2c1=O`, the values for the Inhibition in assay [1] and in assay [2] were 9.36% and 0.1%, respectively.
For `Cc1cc(C)cc(Nc2nc(C)cc3nn(CC(=O)Nc4cccc(Cl)c4)c(=O)n23)c1`, in that order: 6.53% and -7.17%.
The like results for `CCC(C)NC(=O)c1ccc2c(=O)n(CCC(C)C)c3nn(CC#N)c(=O)n3c2c1` (stereo unspecified) were, in that order, 11.05% and -1.24%.
For `Cc1nnc2ccc(S(=O)(=O)N(CC(=O)OC(C)(C)C)c3ccc4c(c3)OCO4)cn12`, the Inhibition in assay [1] is given as 2.93%; in assay [2] it was -7.09%.
Turning to `O=C(CSc1nnc2c3cc(-c4ccc(F)cc4)nn3ccn12)NCc1ccccc1Cl`, the Inhibition is given as 1.62% in assay [1] and -6.39% in assay [2].
As to `O=C(Cn1nc2c(SC3CCCCC3)nccn2c1=O)Nc1ccccc1F`, the Inhibition in assay [1] is 2.83%; in assay [2], -6.05%.
On to `Cc1nnc2c(S(=O)(=O)N(Cc3ccc(F)cc3)c3ccc(Cl)cc3)cccn12`, for which the results for the Inhibition in assay [1] and in assay [2] were 5.21% and -5.38%, respectively.
Take `COc1cccc(Sc2nc3ccccc3n3c(=O)n(CC(=O)Nc4cccc(F)c4)nc23)c1`: the Inhibition in assay [1] was 3.13%; in assay [2], -1.66%.
On to `COc1ccc(NC(=O)Cn2nc3ccc(SCc4ccc(Cl)cc4)nn3c2=O)cc1`, for which the Inhibition is -5.92% in assay [1] and -10.26% in assay [2].
For `O=S(=O)(c1ccc2nncn2c1)N(Cc1ccccc1F)c1cccc(F)c1`, the Inhibition is -5.69% in assay [1] and -18.72% in assay [2].
On to `Cc1cc2nn(CC(=O)N3CCCc4ccccc43)c(=O)n2c(Nc2ccc(F)cc2)n1`, for which the Inhibition in assay [1] is on record as 6.5%; in assay [2], -0.15%.
On to `CCN(C(=O)Cn1nc2nc(Nc3ccc(F)cc3)ccn2c1=O)c1ccccc1`, for which the Inhibition in assay [1] was 12.68%; in assay [2], -3.17%.
For `Cc1nnc2c(SCC(=O)Nc3ccc4c(c3)OCCO4)nc3ccccc3n12`, in that order: 5.53% and 3.38%.
As to `Cc1nnc2c(=O)n(CC(=O)Nc3cccc(Cl)c3)c3ccccc3n12`, the Inhibition was found to be 13.08% in assay [1] and 5.41% in assay [2].
Turning to `COc1cc(NC(=O)C(C)Sc2nnc3c(=O)n(-c4ccccc4OC)ccn23)cc(OC)c1` (stereo unspecified), the Inhibition in assay [1] is on record as 15.1%; in assay [2], -4.09%.
The like results for `Cc1ccccc1N1CCN(c2nccn3c(=O)n(CC(=O)Nc4cccc(C(C)C)c4)nc23)CC1` were, in that order, 14.78% and -9.47%.
`O=C(CCc1nnc2c(N3CCCCC3)nc3ccccc3n12)NCc1ccc(Br)cc1`: the figures for the Inhibition in assay [1] and in assay [2] were 2.96% and -5.93%, respectively.
